Assay results as given in PubChem BioAssay (EPA / NIEHS).
Records with an inconclusive call do not appear. Calls of active or inactive are those of the source. How the source made its calls: active means hit-call score of the fitted dose curve at least 0.9, where 1 is the maximum; inconclusive means response in the unintended direction; inactive means score below 0.9.

The molecules below were run against human Epidermal Growth Factor Receptor (EGFR), EGFR (gene 1956) (UniProt P00533) (assay: NVS_ENZ_hEGFR: NovaScreen (NVS) Enzymatic Assay for human Epidermal Growth Factor Receptor (EGFR) (AID 2283151)).
Chain of human Epidermal Growth Factor Receptor (EGFR), EGFR (gene 1956) (P00533 whole entry, looked up): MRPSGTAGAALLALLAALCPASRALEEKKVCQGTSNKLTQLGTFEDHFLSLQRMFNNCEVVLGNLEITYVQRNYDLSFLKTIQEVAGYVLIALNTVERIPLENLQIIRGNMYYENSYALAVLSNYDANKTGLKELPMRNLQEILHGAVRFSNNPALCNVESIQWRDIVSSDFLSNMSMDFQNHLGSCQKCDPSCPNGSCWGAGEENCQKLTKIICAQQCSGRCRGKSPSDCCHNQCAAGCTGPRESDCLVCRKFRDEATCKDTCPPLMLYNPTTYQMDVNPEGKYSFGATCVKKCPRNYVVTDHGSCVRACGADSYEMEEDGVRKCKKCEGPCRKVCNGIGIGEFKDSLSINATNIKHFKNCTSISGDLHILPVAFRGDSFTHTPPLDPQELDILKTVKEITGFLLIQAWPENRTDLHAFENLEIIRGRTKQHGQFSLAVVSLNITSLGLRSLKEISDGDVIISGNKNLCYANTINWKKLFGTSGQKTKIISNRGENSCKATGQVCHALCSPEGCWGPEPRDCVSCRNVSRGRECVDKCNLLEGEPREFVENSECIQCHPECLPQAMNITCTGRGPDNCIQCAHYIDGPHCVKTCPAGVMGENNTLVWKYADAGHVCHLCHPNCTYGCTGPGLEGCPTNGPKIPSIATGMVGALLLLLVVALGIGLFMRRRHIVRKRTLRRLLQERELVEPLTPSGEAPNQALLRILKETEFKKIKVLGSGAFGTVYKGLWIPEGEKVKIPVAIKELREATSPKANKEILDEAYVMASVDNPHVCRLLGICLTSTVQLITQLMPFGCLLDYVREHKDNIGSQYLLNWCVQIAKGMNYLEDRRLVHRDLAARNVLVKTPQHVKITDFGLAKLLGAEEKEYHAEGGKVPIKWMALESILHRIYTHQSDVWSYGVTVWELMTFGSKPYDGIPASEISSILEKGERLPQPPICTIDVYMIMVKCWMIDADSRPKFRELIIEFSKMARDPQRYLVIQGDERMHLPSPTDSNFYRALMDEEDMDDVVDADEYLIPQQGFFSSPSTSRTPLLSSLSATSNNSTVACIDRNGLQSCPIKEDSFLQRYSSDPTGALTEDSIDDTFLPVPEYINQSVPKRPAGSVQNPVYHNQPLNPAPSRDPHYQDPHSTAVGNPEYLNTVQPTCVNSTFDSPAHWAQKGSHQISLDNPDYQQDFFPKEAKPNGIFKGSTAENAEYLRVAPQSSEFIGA
Experimental: (§1) NVS_ENZ_hEGFR is a biochemical, single-readout assay that uses extracted gene-proteins in a cell-free assay. Measurements were taken 1 hour after chemical dosing in a 384-well plate.NVS_ENZ_hEGFR is one of one assay component(s) measured or calculated from the NVS_ENZ_hEGFR assay. It is designed to make measurements of enzyme activity, a form of enzyme reporter, as detected with fluorescence intensity signals by Fluorescence and electrophoretic mobility shift technology.Data from the assay component NVS_ENZ_hEGFR was analyzed into 1 assay endpoint. This assay endpoint, NVS_ENZ_hEGFR, was analyzed in the positive analysis fitting direction relative to DMSO as the negative control and baseline of activity. Using a type of enzyme reporter, loss-of-signal activity can be used to understand changes in the enzymatic activity as they relate to the gene EGFR. Furthermore, this assay endpoint can be referred to as a primary readout, because this assay has produced multiple assay endpoints where this one serves a enzymatic activity function. To generalize the intended target to other relatable targets, this assay endpoint is annotated to the kinase intended target family, where the subfamily is receptor tyrosine kinase.
(§2) Binding assays used specific radioligands (tritiated, iodinated) with non-radioactive competitive displacement ligands in agonist or antagonist protocols (as indicated) and various reference compounds and inhibitors to titrate specific binding to receptors and transporters. Most enzyme assays (CYPs, kinases, phosphatases, proteases, HDACs) used recombinant protein and specific substrates (fluorescence mostly, some colorimetric and radioactive) and inhibitors, followed by a biochemical separation of substrate and product. All assays for the biochemical HTS were initially run in duplicate at a single concentration (10 uM for CYP450 assays and 25 uM for all others). Assay-chemical combinations meeting a pre-defined threshold (e.g., 30% inhibition and other criteria defined below) were then run in singleton concentration-response format with maximum concentration of 20 uM for CYPs and 50 uM for all others. Each assay was run with positive and negative controls, and concurrent controls on every plate. The follow-up (secondary) screen tested active chemical-pairs in concentration series, as well as a few additional assays not tested in the primary screen, some selected negative inactives, and several cases re-run in the concentration series for confirmatory purposes.

Row | SMILES | outcome
1 | ClC1=C(Cl)C2(Cl)C3C(Cl)C(Cl)CC3C1(Cl)C2(Cl)Cl (configuration not stated) | inactive
2 | Cc1ccc(O)cc1C | inactive
3 | CC(C)(C)OOC(C)(C)C | inactive
4 | O=P1(N(CCCl)CCCl)NCCCO1 (configuration not stated) | inactive

Each molecule was assayed against human Dual Specificity Protein Phosphatase 3 (DUSP3), DUSP3 (gene 1845) (UniProt P51452) (assay: NVS_ENZ_hDUSP3: NovaScreen (NVS) Enzymatic Assay for human Dual Specificity Protein Phosphatase 3 (DUSP3) (AID 2283152);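 further: phosphatase activity of recombinant human DUSP3 on a fluorogenic substrate without cells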).
Chain of human Dual Specificity Protein Phosphatase 3 (DUSP3), DUSP3 (gene 1845) (P51452 whole entry, looked up): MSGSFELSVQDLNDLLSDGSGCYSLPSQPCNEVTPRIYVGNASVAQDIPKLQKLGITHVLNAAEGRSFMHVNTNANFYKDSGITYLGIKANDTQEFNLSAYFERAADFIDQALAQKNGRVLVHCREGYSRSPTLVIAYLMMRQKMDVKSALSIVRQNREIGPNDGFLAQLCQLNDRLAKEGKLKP
Procedure, shortened: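 Cell-free fluorescence-intensity enzyme activity assay with recombinant protein and substrate; loss of signal fitted relative to DMSO baseline. Primary screen in duplicate at 25 uM, actives then run in concentration series; measured 0 h after dosing.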

Row | SMILES | AC50
5 | CCOP(=S)(OCC)SCSc1ccc(Cl)cc1 | 17.3 µM (active)
6 | CC(C)Nc1ccc(Nc2ccccc2)cc1 | 2.71 µM (active)
7 | CCOP(=S)(OCC)SCn1nnc2ccccc2c1=O | 19.6 µM (active)
8 | CCOP(=S)(S)OCC | 19.9 µM (active)
9 | O=c1ssc(Cl)c1Cl | 6.98 µM (active)

Each molecule was assayed against human Esterase Plasma (ES), BCHE (gene 590) (UniProt P06276) (assay: NVS_ENZ_hES: NovaScreen (NVS) Enzymatic Assay for human Esterase Plasma (ES) (AID 2283157)).
Chain of human Esterase Plasma (ES), BCHE (gene 590) (P06276 whole entry, looked up): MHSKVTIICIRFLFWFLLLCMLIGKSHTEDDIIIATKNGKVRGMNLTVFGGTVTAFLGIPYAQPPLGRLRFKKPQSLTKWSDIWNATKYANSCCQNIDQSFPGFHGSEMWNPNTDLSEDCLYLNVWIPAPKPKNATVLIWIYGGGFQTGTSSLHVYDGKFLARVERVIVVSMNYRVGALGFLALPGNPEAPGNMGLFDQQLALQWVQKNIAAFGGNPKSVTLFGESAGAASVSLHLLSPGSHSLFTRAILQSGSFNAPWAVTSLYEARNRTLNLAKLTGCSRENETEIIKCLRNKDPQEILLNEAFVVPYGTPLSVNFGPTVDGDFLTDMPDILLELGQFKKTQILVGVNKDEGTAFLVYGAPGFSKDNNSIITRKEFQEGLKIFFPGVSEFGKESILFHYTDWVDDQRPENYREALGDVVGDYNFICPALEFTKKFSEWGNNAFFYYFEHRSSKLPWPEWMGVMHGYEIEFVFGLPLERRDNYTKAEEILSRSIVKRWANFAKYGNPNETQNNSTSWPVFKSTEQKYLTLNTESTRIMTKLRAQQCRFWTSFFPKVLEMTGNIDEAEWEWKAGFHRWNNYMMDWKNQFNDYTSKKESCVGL
Procedure, shortened: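 Primary single-concentration screen at 25 uM in duplicate, then concentration-response to a 50 uM top dose. Human plasma esterase activity detected colorimetrically after 0.25 h incubation, with DMSO as baseline.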

Row | SMILES | outcome | AC50
10 | CCNc1nc(Cl)nc(NC(C)(C)C)n1 | inactive | –
11 | CCCCN(CCCC)SN(C)C(=O)Oc1cccc2c1OC(C)(C)C2 | inactive | –
12 | Nc1ccc2ccccc2c1 | – | 13.7 µM (active)
13 | O=P1(N(CCCl)CCCl)NCCCO1 (configuration not stated) | inactive | –

These molecules were tested against human Ephrin type-A Receptor 1 (EphA1), EPHA1 (gene 2041) (UniProt P21709) (assay: NVS_ENZ_hEphA1: NovaScreen (NVS) Enzymatic Assay for human Ephrin type-A Receptor 1 (EphA1) (AID 2283158);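 further: activity is signal loss versus DMSO meaning EphA1 kinase inhibition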).
Chain of human Ephrin type-A Receptor 1 (EphA1), EPHA1 (gene 2041) (P21709 whole entry, looked up): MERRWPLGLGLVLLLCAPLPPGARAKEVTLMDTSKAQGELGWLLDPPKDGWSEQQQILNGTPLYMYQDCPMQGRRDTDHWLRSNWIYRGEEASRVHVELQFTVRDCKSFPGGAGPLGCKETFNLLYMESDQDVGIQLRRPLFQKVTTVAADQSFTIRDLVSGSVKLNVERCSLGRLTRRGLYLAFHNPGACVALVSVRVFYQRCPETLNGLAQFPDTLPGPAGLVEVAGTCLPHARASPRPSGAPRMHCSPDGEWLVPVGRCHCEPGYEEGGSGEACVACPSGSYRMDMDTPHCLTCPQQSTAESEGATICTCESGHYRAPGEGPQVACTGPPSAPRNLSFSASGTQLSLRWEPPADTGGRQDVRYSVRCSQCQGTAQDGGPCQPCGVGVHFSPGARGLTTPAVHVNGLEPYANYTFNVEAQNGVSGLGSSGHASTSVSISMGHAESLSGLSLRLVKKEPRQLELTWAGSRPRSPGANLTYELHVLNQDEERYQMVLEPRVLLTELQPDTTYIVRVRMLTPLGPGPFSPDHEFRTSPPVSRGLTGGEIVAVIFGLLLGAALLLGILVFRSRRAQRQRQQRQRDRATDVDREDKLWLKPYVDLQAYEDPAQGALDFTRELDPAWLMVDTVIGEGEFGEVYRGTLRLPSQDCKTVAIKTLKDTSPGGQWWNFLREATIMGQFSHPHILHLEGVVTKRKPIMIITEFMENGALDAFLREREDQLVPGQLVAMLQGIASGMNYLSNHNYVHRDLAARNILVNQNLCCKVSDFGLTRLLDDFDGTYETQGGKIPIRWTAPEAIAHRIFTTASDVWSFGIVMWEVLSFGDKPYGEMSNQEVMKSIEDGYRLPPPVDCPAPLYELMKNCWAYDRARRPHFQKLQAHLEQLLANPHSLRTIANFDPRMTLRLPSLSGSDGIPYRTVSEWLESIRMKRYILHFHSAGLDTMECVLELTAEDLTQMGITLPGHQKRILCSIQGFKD
Procedure, shortened: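 Cell-free enzymatic assay with recombinant EphA1 and fluorescent substrate; product separated by electrophoretic mobility shift, fluorescence intensity read 1 hour after dosing. Loss of signal versus DMSO baseline; primary duplicate screen at 25 uM, actives followed to 50 uM top concentration.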

Row | SMILES | outcome | AC50
14 | CC(C)Nc1ccc(Nc2ccccc2)cc1 | inactive | –
15 | Nc1ccc(Cl)cc1 | inactive | –
16 | Cc1ccc2c(c1N)C(=O)c1ccccc1C2=O | – | 19.2 µM (active)
17 | CC(Cl)(Cl)C(=O)O | inactive | –
18 | CC(C)(C)OOC(C)(C)C | inactive | –

What follows are molecules tested against human Fibroblast Growth Factor Receptor 1 (FGFR1), FGFR1 (gene 2260) (UniProt P11362) (assay: NVS_ENZ_hFGFR1: NovaScreen (NVS) Enzymatic Assay for human Fibroblast Growth Factor Receptor 1 (FGFR1) (AID 2283159);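 on AC50: hits lower the signal so potencies describe inhibitors of the kinase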).
Chain of human Fibroblast Growth Factor Receptor 1 (FGFR1), FGFR1 (gene 2260) (P11362 whole entry, looked up): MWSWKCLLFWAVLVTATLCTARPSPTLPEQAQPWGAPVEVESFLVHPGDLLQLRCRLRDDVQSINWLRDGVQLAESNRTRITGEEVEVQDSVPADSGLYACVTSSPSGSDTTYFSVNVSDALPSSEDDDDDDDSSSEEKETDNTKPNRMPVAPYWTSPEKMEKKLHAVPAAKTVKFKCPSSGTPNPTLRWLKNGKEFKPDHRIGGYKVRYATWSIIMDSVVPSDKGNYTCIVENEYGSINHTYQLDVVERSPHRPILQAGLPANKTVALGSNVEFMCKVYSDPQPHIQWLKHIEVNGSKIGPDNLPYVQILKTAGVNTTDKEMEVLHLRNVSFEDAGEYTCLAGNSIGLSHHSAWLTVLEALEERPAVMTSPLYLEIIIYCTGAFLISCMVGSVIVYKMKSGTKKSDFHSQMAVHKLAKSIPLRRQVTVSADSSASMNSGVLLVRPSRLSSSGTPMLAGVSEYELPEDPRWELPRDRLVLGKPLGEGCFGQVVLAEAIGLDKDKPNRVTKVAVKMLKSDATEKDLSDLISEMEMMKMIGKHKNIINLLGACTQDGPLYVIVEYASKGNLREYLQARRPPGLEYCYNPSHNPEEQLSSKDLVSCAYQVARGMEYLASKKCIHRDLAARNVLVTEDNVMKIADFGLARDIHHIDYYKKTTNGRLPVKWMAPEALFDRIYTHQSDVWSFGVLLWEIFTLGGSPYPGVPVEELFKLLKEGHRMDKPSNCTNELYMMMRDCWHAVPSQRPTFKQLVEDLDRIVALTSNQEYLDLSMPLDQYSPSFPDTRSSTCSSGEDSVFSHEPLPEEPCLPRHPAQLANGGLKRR
Experimental: as §1, with “NVS_ENZ_hFGFR1” for “NVS_ENZ_hEGFR”, “plate.NVS_ENZ_hFGFR1” for “plate.NVS_ENZ_hEGFR”, “NVS_ENZ_hFGFR1,” for “NVS_ENZ_hEGFR,”, “FGFR1.” for “EGFR.”
as §2, with “Assay-chemical combinations meeting a pre-defined threshold (e.g., 30% inhibition and other criteria defined below) were then run in singleton concentration-response format with maximum concentration of 20 uM for CYPs and 50 uM for all others.” left out

Row | SMILES | outcome | AC50
19 | ClC1=C(Cl)C2(Cl)C3C(Cl)C(Cl)CC3C1(Cl)C2(Cl)Cl (configuration not stated) | inactive | –
20 | CC1(C)CN=C(NN=C(/C=C/c2ccc(C(F)(F)F)cc2)/C=C/c2ccc(C(F)(F)F)cc2)NC1 | – | 13.6 µM (active)
21 | ClC(Cl)(Cl)c1ccccc1 | inactive | –
22 | CCNc1nc(Cl)nc(NC(C)(C)C)n1 | inactive | –
23 | CCCCN(CCCC)N=O | inactive | –
24 | CSC(C)(C)C=NO | inactive | –
25 | O=[N+]([O-])c1ccccc1 | inactive | –
26 | O=P1(N(CCCl)CCCl)NCCCO1 (configuration not stated) | inactive | –

What follows are molecules tested against Glycogen synthase kinase-3 beta (Homo sapiens) (UniProt P49841) (assay: NVS_ENZ_hGSK3b: NovaScreen (NVS) Enzymatic Assay for human Glycogen Synthase Kinase-3 beta (GSK3b) (AID 2283165)).
Chain of Glycogen synthase kinase-3 beta (Homo sapiens) (P49841 whole entry, looked up): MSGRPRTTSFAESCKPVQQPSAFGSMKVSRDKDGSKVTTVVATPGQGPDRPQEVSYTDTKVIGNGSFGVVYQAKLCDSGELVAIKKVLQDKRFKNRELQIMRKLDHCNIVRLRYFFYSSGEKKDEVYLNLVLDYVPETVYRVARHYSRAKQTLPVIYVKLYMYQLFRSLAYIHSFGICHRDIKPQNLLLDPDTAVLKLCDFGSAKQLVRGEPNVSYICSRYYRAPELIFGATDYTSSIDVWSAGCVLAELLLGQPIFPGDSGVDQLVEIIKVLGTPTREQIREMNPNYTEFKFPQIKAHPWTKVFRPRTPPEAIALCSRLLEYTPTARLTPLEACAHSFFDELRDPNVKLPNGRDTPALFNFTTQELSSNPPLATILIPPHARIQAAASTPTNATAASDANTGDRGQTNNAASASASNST
Procedure, shortened: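 Recombinant enzyme with specific fluorescent substrate, 1 h, product separated by electrophoretic mobility shift. Primary duplicate screen at 25 uM; actives (e.g. 30% inhibition) followed in singleton concentration-response to 50 uM. Signal loss fitted versus DMSO.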

Row | SMILES | outcome
27 | CCC(C)(C)c1ccc(O)cc1 | inactive
28 | c1ccc(OP(Oc2ccccc2)Oc2ccccc2)cc1 | inactive
29 | CCOS(=O)(=O)OCC | inactive
30 | CCOC(=O)c1ccccc1C(=O)OCC | inactive
31 | Cc1ccc(O)cc1C | inactive
32 | OCC1CO1 (configuration not stated) | inactive
33 | CC(C)(C)OOC(C)(C)C | inactive
34 | Nc1ccc2ccccc2c1 | inactive
35 | CC(C)(C)c1ccc(O)cc1 | inactive

The molecules below were run against human Mitogen-Activated Protein Kinase 1 (MAPK 1), MAPK1 (gene 5594) (UniProt P28482) (assay: NVS_ENZ_hMAPK1: NovaScreen (NVS) Enzymatic Assay for human Mitogen-Activated Protein Kinase 1 (MAPK 1) (AID 2283175)).
Chain of human Mitogen-Activated Protein Kinase 1 (MAPK 1), MAPK1 (gene 5594) (P28482 whole entry, looked up): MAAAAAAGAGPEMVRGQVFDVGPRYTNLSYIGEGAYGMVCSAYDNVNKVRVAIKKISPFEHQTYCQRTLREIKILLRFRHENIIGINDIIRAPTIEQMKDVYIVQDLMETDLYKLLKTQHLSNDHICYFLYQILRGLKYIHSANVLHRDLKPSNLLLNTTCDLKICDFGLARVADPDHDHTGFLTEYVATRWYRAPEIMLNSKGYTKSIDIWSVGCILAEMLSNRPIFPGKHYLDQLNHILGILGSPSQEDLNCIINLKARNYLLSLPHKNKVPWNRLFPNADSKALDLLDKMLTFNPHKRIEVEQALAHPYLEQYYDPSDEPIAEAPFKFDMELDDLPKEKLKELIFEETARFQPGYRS
Experimental: as §1, with “NVS_ENZ_hMAPK1” for “NVS_ENZ_hEGFR”, “plate.NVS_ENZ_hMAPK1” for “plate.NVS_ENZ_hEGFR”, “NVS_ENZ_hMAPK1,” for “NVS_ENZ_hEGFR,”, “MAPK1.” for “EGFR.”, “serine/threonine” for “receptor tyrosine”
Binding assays used specific radioligands (tritiated, iodinated) with non-radioactive competitive displacement ligands in agonist or antagonist protocols (as indicated) and various reference compounds and inhibitors to titrate specific binding to receptors and transporters. Most enzyme assays (CYPs, kinases, phosphatases, proteases, HDACs) used recombinant protein and specific substrates (fluorescence mostly, some colorimetric and radioactive) and inhibitors, followed by a biochemical separation of substrate and product. All assays for the biochemical HTS were initially run in duplicate at a single concentration (10 uM for CYP450 assays and 25 uM for all others). […]

Row | SMILES | outcome
36 | ClC1=C(Cl)C2(Cl)C3C(Cl)C(Cl)CC3C1(Cl)C2(Cl)Cl (configuration not stated) | inactive
37 | Cc1ccc(O)cc1C | inactive
38 | CC(C)(C)OOC(C)(C)C | inactive

Each molecule was assayed against human Matrix Metalloproteinase-7 (MMP7), MMP7 (gene 4316) (UniProt P09237) (assay: NVS_ENZ_hMMP7: NovaScreen (NVS) Enzymatic Assay for human Matrix Metalloproteinase-7 (MMP7) (AID 2283183)).
Chain of human Matrix Metalloproteinase-7 (MMP7), MMP7 (gene 4316) (P09237 whole entry, looked up): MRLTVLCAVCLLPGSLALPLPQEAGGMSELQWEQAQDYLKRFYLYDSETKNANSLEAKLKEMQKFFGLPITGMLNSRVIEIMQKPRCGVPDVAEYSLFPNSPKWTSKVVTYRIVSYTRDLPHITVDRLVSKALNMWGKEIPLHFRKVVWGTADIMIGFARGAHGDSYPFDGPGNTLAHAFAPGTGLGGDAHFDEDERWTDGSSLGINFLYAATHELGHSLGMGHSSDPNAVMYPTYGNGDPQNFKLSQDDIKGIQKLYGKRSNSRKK
Procedure, shortened: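 Compounds first tested at 25 uM in duplicate, then at up to 50 uM in concentration series if active. Protease activity measured by fluorescence intensity 1 h after dosing, with fitting relative to DMSO.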

Row | SMILES | outcome
39 | CCOP(=S)(OCC)SCSCC | inactive
40 | CCOc1ccc(C(C)(C)COCc2cccc(Oc3ccccc3)c2)cc1 | inactive
41 | CCCCN(CCCC)N=O | inactive
42 | CSC(C)(C)C=NO | inactive
